Assay results from the supplement of paper PMC10849652.
Of roughly 7,900 targets only a part is listed; those with a hit were picked by preference. About 0.6% of all pairs of compound and target were hits.

Experiments:
Assay in all cases: log2 fold change, soluble protein after heating vs DMSO (PISA); higher = thermal stabilisation; K562 cells, 10 uM, 30 min; active = over 0.2 and 3.5 SD of the protein, either way, in both replicates (recomputed)
[1] = compound: NC(=O)Nc1cc(-c2cccc(F)c2)sc1C(=O)N[C@H]1CCCNC1
Outline: (§1)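 Thermal stability values are relative to control samples and come from duplicates. They are expressed as log2 fold changes. For measurement, K562 cells (2×10^6 cells/mL) received 10 μM compound for 30 min, and aliquots were heated for 3 min over 48°C-58°C, pooled, and extracted at 4°C in PBS with 0.5% NP-40. Soluble protein, the supernatant after 21,000xg for 90 min, was quantified by TMTpro 16plex LC-MS/MS with equalised channel sums.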

[2] = compound: NC(=O)c1cnc(N[C@@H]2CCCC[C@@H]2N)nc1Nc1cccc(-n2nccn2)c1
Outline: as §1

[3] = compound: NC1(c2ccc(-c3nc4ccn5c(=O)[nH]nc5c4cc3-c3ccccc3)cc2)CCC1
Outline: as §1

[4] = compound: NCC(=O)Nc1ccc(-n2nc(C(F)(F)F)cc2-c2ccc3c(ccc4ccccc43)c2)cc1
Outline: as §1

entinostat = compound: Nc1ccccc1NC(=O)c1ccc(CNC(=O)OCc2cccnc2)cc1 [entinostat]
Outline: as §1

vorinostat = compound: O=C(CCCCCCC(=O)Nc1ccccc1)NO [vorinostat]
Outline: as §1

citarinostat = compound: O=C(CCCCCCNC(=O)c1cnc(N(c2ccccc2)c2ccccc2Cl)nc1)NO [citarinostat]
Outline: as §1

silmitasertib = compound: O=C(O)c1ccc2c(c1)nc(Nc1cccc(Cl)c1)c1ccncc12 [silmitasertib]
Outline: as §1

[5] = compound: O=C1NC(=O)C(c2cnc3ccccn23)=C1c1cn2c3c(cc(F)cc13)CN(C(=O)N1CCCCC1)CC2
Outline: as §1

[6] = compound: c1cc(OCCN2CCCCC2)cc(-c2n[nH]c3ccc(-c4nnc[nH]4)cc23)c1
Outline: as §1

entospletinib = compound: c1cn2cc(-c3ccc4cn[nH]c4c3)nc(Nc3ccc(N4CCOCC4)cc3)c2n1 [entospletinib]
Outline: as §1

Measured: log2 fold change

CA1 (UniProt P00915)
Sequence of UniProt P00915 (P00915 whole entry, looked up): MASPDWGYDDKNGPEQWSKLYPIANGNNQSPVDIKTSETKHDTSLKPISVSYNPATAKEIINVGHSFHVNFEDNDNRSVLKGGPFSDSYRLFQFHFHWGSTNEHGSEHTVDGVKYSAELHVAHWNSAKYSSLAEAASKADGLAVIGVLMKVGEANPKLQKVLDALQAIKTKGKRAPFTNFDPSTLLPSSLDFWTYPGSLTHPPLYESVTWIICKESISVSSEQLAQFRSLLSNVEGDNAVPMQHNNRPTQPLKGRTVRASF
active: vorinostat 0.221
inactive: [1] 0.01 | [2] 0.011 | [3] -0.013 | [4] 0.012 | entinostat -0.011 | citarinostat 0.074 | silmitasertib 0.013 | [5] -0.014 | [6] -0.029 | entospletinib 0.018

CSE1L (UniProt P55060)
inactive: [1] -0.037 | [2] -0.067 | [3] -0.162 | [4] -0.071 | entinostat 0.05 | vorinostat 0.015 | citarinostat 0.058 | silmitasertib 0.035 | [5] -0.059 | [6] -0.018 | entospletinib -0.003

CMTM3 (UniProt Q96MX0)
inactive: [1] -0.056 | [2] -0.033 | [3] -0.08 | [4] 0.072 | entinostat -0.03 | vorinostat -0.087 | citarinostat -0.118 | silmitasertib 0.009 | [5] 0.096 | [6] -0.189 | entospletinib 0.043

COPS3 isoform 2 (UniProt Q9UNS2)
Sequence of UniProt Q9UNS2 (Q9UNS2 whole entry, looked up): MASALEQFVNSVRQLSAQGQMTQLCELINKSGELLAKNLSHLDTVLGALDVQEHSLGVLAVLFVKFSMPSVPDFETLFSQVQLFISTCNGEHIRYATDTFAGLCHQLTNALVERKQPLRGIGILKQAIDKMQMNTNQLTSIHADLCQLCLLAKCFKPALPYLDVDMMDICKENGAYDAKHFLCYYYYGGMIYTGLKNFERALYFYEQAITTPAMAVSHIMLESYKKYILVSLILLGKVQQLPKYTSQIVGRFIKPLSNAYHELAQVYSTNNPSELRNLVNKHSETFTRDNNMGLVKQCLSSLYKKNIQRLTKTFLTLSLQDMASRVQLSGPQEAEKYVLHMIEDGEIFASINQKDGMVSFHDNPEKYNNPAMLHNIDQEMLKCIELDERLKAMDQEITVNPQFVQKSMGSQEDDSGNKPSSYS
inactive: [1] -0.129 | [2] -0.364 | [3] -0.005 | [4] -0.272 | entinostat -0.007 | vorinostat -0.169 | citarinostat -0.14 | silmitasertib 0 | [5] -0.597 | [6] 0.011 | entospletinib 0.135

CD81 (UniProt P60033)
inactive: [1] -0.051 | [2] 0.222 | [3] 0.21 | [4] 0.231 | entinostat -0.028 | vorinostat -0.074 | citarinostat 0.065 | silmitasertib 0.052 | [5] 0.066 | [6] -0.166 | entospletinib 0.019

CASP8 isoform 9 (UniProt Q14790)
inactive: [1] -0.06 | [2] -0.051 | [3] -0.186 | [4] -0.151 | entinostat -0.119 | vorinostat -0.021 | citarinostat -0.048 | silmitasertib 0.12 | [5] 0.008 | [6] 0.009 | entospletinib 0.005

CLASP2 isoform 3 (UniProt O75122)
Sequence of UniProt O75122 (O75122 whole entry, looked up): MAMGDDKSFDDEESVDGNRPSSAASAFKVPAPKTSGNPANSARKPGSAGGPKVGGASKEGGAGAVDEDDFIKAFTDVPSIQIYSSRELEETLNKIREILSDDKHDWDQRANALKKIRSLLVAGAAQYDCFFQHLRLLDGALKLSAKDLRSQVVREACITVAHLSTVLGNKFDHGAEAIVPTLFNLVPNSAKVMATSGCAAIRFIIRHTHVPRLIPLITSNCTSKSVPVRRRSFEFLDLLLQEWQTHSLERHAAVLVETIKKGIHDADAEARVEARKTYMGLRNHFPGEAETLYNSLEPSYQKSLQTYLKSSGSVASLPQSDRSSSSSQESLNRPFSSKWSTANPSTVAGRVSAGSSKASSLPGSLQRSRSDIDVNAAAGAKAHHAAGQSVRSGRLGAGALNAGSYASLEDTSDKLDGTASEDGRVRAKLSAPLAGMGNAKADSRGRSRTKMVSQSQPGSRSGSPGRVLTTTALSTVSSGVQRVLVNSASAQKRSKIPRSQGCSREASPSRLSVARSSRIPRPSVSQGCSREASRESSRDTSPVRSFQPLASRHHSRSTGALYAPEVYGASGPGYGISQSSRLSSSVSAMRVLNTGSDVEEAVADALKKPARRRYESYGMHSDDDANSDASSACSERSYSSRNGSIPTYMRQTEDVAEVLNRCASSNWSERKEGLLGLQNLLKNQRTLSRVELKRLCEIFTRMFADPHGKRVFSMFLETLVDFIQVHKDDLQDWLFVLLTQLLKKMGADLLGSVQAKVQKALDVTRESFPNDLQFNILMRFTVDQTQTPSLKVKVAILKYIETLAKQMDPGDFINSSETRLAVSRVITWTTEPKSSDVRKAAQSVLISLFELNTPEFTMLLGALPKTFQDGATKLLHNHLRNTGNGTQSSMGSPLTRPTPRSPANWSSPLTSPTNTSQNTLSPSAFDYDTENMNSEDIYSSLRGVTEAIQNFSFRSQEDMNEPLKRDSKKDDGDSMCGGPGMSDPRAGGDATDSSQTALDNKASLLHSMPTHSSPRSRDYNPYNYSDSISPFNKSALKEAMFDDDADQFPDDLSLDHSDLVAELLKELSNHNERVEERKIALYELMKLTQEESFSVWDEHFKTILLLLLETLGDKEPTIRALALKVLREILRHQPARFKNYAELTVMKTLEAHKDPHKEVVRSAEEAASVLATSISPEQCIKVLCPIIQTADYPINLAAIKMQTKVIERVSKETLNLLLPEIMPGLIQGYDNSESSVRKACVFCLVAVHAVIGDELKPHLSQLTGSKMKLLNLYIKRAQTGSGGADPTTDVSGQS
inactive: [1] 0.018 | [2] -0.018 | [3] -0.147 | [4] -0.036 | entinostat 0.02 | vorinostat 0.069 | citarinostat 0.09 | silmitasertib -0.033 | [5] -0.153 | [6] -0.055 | entospletinib -0.046

CCAR1 (UniProt Q8IX12)
inactive: [1] 0 | [2] -0.068 | [3] -0.198 | [4] -0.035 | entinostat 0.021 | vorinostat 0.067 | citarinostat 0.018 | silmitasertib -0.049 | [5] -0.043 | [6] -0.016 | entospletinib -0.015

CPSF6 isoform 2 (UniProt Q16630)
Sequence of UniProt Q16630 (Q16630 whole entry, looked up): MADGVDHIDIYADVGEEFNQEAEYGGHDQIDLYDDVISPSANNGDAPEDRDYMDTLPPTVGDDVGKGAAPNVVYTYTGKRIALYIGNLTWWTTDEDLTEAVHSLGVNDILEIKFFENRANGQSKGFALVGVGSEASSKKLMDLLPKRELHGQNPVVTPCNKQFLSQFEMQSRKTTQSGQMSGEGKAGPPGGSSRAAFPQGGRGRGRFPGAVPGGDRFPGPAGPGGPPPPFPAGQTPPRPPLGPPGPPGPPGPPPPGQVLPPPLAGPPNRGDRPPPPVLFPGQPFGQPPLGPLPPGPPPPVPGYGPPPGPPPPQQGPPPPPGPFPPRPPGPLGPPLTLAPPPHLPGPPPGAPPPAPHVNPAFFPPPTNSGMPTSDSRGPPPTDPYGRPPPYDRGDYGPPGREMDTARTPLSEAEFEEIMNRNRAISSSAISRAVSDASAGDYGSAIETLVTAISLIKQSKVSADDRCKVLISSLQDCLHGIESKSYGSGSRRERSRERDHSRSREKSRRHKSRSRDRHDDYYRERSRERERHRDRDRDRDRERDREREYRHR
inactive: [1] -0.027 | [2] -0.037 | [3] -0.01 | [4] 0.029 | entinostat -0.008 | vorinostat -0.007 | citarinostat 0.004 | [5] -0.003 | [6] -0.179 | entospletinib 0.064
active: silmitasertib -0.225

CSK (UniProt P41240)
Sequence of UniProt P41240 (P41240 whole entry, looked up): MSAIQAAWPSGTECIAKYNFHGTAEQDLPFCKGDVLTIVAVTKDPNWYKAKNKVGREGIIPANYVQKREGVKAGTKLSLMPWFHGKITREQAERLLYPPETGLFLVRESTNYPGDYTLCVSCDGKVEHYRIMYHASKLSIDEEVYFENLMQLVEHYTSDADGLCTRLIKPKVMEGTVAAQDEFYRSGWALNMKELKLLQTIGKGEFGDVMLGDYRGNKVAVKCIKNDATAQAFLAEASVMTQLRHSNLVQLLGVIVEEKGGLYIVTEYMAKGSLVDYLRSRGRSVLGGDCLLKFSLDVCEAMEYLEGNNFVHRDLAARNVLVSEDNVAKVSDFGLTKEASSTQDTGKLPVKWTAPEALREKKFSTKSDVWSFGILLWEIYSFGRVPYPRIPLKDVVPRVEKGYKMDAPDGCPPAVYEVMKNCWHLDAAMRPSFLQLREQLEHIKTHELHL
active: [1] 0.318
inactive: [2] -0.084 | [3] -0.156 | [4] -0.083 | entinostat 0.006 | vorinostat 0.023 | citarinostat 0.03 | silmitasertib 0.046 | [5] -0.048 | [6] -0.014 | entospletinib 0.013

CDC123 (UniProt O75794)
inactive: [1] -0.029 | [2] 0.045 | [3] -0.077 | [4] -0.01 | entinostat 0.026 | vorinostat 0.032 | citarinostat 0.045 | silmitasertib -0.048 | [5] 0.011 | [6] -0.056 | entospletinib -0.081

COQ7 (UniProt Q99807)
Sequence of UniProt Q99807 (Q99807 whole entry, looked up): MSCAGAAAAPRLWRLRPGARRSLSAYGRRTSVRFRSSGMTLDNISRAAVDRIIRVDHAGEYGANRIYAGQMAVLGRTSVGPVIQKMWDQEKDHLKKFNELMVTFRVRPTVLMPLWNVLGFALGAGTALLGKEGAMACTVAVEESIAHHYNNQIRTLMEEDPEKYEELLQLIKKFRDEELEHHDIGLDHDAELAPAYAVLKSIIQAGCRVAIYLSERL
inactive: [1] -0.12 | [2] -0.009 | [3] -0.076 | [4] -0.007 | entinostat 0 | vorinostat -0.032 | citarinostat 0.083 | silmitasertib 0.008 | [5] -0.002 | [6] 0.015 | entospletinib 0.026

CBR1 (UniProt P16152)
active: [6] 0.235
inactive: [1] -0.002 | [2] 0.025 | [3] -0.029 | [4] 0.037 | entinostat -0.008 | vorinostat -0.041 | citarinostat 0.033 | silmitasertib -0.011 | [5] -0.039 | entospletinib -0.019

CLUH (UniProt O75153)
inactive: [1] -0.002 | [2] -0.072 | [3] 0.023 | [4] -0.025 | entinostat 0.022 | vorinostat 0.05 | citarinostat -0.08 | silmitasertib 0.063 | [5] 0.133 | [6] 0.041 | entospletinib 0.06

CSNK1D (UniProt P48730)
Sequence of UniProt P48730 (P48730 whole entry, looked up): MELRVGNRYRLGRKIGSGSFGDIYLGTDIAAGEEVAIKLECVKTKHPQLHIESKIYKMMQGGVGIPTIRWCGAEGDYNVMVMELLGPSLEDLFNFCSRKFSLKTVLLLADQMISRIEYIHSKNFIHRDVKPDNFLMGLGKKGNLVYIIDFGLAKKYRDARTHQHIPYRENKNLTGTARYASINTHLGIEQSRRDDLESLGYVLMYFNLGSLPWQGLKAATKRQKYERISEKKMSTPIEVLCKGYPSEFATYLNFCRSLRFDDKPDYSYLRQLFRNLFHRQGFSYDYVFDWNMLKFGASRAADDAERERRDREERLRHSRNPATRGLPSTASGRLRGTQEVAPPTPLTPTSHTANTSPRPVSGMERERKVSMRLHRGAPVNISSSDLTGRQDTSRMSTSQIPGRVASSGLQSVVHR
inactive: [1] -0.043 | [2] 0.185 | [3] 0.106 | [4] -0.02 | entinostat -0.062 | vorinostat 0 | citarinostat -0.025 | silmitasertib 0.054 | [5] 0.107 | [6] 0.173 | entospletinib 0.109

CDK19 (UniProt Q9BWU1)
inactive: [1] -0.131 | [2] -0.135 | [3] -0.093 | [4] -0.018 | entinostat -0.085 | vorinostat 0.016 | citarinostat -0.265 | silmitasertib 0.327 | [5] 0.16 | [6] -0.089 | entospletinib -0.013

CNN3 (UniProt Q15417)
inactive: [1] -0.051 | [2] -0.125 | [3] -0.124 | [4] -0.144 | entinostat 0.091 | vorinostat 0.023 | citarinostat 0.047 | silmitasertib 0.047 | [5] -0.032 | [6] -0.001 | entospletinib -0.022

CHMP4C (UniProt Q96CF2)
Sequence of UniProt Q96CF2 (Q96CF2 whole entry, looked up): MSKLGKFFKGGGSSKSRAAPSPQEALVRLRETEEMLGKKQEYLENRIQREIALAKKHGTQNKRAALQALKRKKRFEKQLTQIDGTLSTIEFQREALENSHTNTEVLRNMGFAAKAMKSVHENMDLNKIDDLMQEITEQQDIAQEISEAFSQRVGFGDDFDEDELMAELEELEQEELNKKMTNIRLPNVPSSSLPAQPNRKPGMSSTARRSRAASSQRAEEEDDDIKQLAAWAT
inactive: [1] -0.003 | [2] -0.005 | [3] -0.089 | [4] -0.043 | entinostat 0.041 | vorinostat 0.02 | citarinostat -0.138 | silmitasertib 0.028 | [5] -0.22 | [6] 0.052 | entospletinib 0.036

CDK17 isoform 2 (UniProt Q00537)
inactive: [1] -0.066 | [2] -0.258 | [3] -0.04 | [4] -0.074 | entinostat 0.035 | vorinostat -0.114 | citarinostat -0.245 | silmitasertib 0.088 | [5] 0.321 | [6] -0.083 | entospletinib 0.067

CKB (UniProt P12277)
inactive: [1] -0.035 | [2] -0.02 | [3] -0.117 | [4] -0.033 | entinostat -0.001 | vorinostat -0.023 | citarinostat -0.046 | silmitasertib -0.117 | [5] -0.04 | [6] -0.018 | entospletinib 0.063

CCNT1 (UniProt O60563)
inactive: [1] -0.027 | [2] -0.03 | [3] -0.021 | [4] -0.02 | entinostat 0.034 | vorinostat 0.176 | citarinostat 0.053 | silmitasertib 0 | [5] 0.047 | [6] -0.094 | entospletinib 0.038

CDK5RAP1 (UniProt Q96SZ6)
Sequence of UniProt Q96SZ6 (Q96SZ6 whole entry, looked up): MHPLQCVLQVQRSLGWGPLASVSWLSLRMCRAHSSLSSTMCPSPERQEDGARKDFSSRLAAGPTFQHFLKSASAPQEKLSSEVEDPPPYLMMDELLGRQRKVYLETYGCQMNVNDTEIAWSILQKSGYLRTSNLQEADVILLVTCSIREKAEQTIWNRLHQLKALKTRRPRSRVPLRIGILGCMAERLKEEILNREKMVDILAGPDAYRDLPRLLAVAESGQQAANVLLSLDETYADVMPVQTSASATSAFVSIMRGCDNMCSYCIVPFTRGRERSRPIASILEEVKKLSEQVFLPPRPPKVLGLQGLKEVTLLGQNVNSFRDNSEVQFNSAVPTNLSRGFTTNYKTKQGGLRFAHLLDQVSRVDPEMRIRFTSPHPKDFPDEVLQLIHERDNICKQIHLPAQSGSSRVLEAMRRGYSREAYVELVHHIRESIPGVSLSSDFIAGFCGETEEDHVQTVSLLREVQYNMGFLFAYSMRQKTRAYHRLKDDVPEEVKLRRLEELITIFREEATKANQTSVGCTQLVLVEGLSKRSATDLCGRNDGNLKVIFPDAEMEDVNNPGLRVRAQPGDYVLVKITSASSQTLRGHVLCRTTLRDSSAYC
inactive: [1] -0.107 | [2] 0.047 | [3] -0.114 | [4] 0.199 | entinostat -0.008 | vorinostat -0.089 | citarinostat -0.055 | silmitasertib 0.06 | [5] -0.023 | [6] -0.031 | entospletinib 0.03

CBS (UniProt P35520)
inactive: [1] -0.008 | [2] 0.006 | [3] -0.025 | [4] 0.016 | entinostat -0.033 | vorinostat -0.031 | citarinostat -0.058 | silmitasertib -0.038 | [5] -0.027 | [6] 0.027 | entospletinib 0.016

C19orf53 (UniProt Q9UNZ5)
inactive: [1] 0.136 | [2] 0.061 | [3] 0.279 | [4] 0.177 | entinostat -0.026 | vorinostat -0.051 | citarinostat -0.105 | silmitasertib 0.123 | [5] 0.214 | [6] -0.155 | entospletinib 0.099

CDC42BPA isoform 6 (UniProt Q5VT25)
inactive: [1] -0.325 | [2] -0.334 | [3] -0.06 | [4] -0.003 | entinostat 0.012 | vorinostat 0.051 | citarinostat 0.115 | silmitasertib 0.11 | [5] -0.041 | [6] -0.203 | entospletinib 0.112

CCZ1 (UniProt P86791)
Sequence of UniProt P86791 (P86791 whole entry, looked up): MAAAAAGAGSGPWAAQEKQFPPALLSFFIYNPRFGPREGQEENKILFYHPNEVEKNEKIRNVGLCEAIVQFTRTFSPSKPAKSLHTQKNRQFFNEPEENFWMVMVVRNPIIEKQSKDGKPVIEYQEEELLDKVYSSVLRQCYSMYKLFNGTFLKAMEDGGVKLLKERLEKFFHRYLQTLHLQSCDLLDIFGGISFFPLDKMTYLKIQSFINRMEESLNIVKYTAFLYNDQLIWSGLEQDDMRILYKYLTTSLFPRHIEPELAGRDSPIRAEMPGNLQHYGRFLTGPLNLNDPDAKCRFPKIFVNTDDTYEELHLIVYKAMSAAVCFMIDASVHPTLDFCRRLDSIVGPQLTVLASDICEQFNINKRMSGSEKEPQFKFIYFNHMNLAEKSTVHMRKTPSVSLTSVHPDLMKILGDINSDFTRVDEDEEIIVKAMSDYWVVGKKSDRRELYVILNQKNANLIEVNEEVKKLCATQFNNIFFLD
active: [3] -0.33
inactive: [1] 0.036 | [2] -0.072 | [4] -0.077 | entinostat 0.006 | vorinostat 0.013 | citarinostat -0.011 | silmitasertib 0.039 | [5] -0.01 | [6] -0.033 | entospletinib 0.039

CALCOCO2 isoform 4 (UniProt Q13137)
active: [3] -0.324
inactive: [1] -0.017 | [2] -0.075 | [4] -0.185 | entinostat -0.006 | vorinostat -0.006 | citarinostat 0.035 | silmitasertib 0.047 | [5] 0.071 | [6] -0.034 | entospletinib 0.005
